Test results as given in PubChem BioAssay AID588342 (National Center for Advancing Translational Sciences (NCATS), 2011).
The campaign covered roughly 360,000 compounds. About 25,000 (6.9%) were called active. Inconclusive results (about 9%) are left out. What follows is part of a selection rich in actives, with near analogues and random picks from the rest. A number with no mark means an inactive call. Calls come from the whole dose curve; as a rule, active = well fitted inhibition curve with a large enough effect; inconclusive = small, poorly fitted or top-dose-only effect; inactive = flat fitted curve, though single readings scatter.

Molecular target: Luciferin 4-monooxygenase (Photinus pyralis) (UniProt P08659)
Sequence (P08659 whole entry, looked up): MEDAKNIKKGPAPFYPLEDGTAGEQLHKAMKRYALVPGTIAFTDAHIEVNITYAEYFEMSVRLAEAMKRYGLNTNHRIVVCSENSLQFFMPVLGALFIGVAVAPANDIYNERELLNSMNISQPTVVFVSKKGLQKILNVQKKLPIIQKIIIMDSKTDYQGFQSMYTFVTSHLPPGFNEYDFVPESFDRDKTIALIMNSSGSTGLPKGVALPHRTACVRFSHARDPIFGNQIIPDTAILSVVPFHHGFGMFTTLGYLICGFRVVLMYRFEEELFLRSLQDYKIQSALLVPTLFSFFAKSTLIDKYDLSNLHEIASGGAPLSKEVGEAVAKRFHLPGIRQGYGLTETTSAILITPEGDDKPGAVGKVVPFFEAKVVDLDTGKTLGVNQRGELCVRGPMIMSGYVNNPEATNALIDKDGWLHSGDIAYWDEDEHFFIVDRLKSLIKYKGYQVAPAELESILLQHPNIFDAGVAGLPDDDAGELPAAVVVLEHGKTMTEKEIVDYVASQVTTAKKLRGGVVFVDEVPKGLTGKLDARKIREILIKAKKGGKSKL
Test: qHTS profiling assay for firefly luciferase inhibitor/activator using purifed enzyme and Km concentrations of substrates (counterscreen for miR-21 project); note: nearly all actives have a fitted effect of over 55% in size;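 for activity change, negative = inhibition: plate controls were vehicle for no effect and reference inhibitor for full effect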
Conditions: purified FLuc, luminescence inhibition; series mostly up to 57.5 µM; activity change, negative = inhibition: at the top concentration
Procedure, shortened: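 Biochemical qHTS of compounds, final roughly 60 µM downward over six points, against 10 nM purified firefly luciferase using Km concentrations of substrates (10 uM D-luciferin, 10 uM ATP) in Tris acetate pH 7.5 buffer; luminescence output.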
Potency is the fitted concentration of half-maximal effect.

Compound | activity change, negative = inhibition [%] | Potency
Cc1ccc(C)n1-c1nnc(N2CCC(C(=O)NCc3ccc(F)cc3)CC2)s1 | -3.4 | –
Cc1ccc(Cc2nc3ccccc3nc2SCC(=O)Nc2cccc(C(F)(F)F)c2)cc1 | 1.52 | –
Cc1ccc2nc(N3CCN(C(=O)c4ccco4)CC3)sc2c1 | – | 10.7 µM (active)
O=C(Nc1ccc(NC(=O)c2ccccc2F)cc1)c1ccccc1F | -2.26 | –
CCOc1ccccc1C(=O)NC1(C(F)(F)F)NC(=O)N(CCc2ccc(OC)c(OC)c2)C1=O (stereo not drawn) | -17.7 | –
COc1ccc(NC(=O)CSc2nc(N)c(-c3ccccc3)c(=O)[nH]2)cc1 | 8.54 | –
COc1cccc(CNC(=O)c2n[nH]c3ccccc23)c1 | – | 26.9 µM (active)
CCOC(=O)C(Cc1ccccc1)NC(=O)CCc1c(C)nc2c(c(C)nn2-c2ccc(C)c(C)c2)c1C (stereo not drawn) | -1.42 | –
COc1ccc(-c2nn(-c3ccccc3)cc2/C=C2/SC(=S)N(CCCC(=O)O)C2=O)c(C)c1 | -4.65 | –
CCOc1ccc(CCNC(=O)Cn2nc(CC)n3c(cc4sc(CC)cc43)c2=O)cc1OCC | -5.54 | –
COc1ccccc1CCNC(=O)c1cccn1-c1nnc(N2CCCCC2)s1 | -13.9 | –
Cc1noc(C)c1/C=N/Nc1ccc2ccccc2n1 | – | 1.69 µM (active)
Cc1ccc(C(=O)Nc2ccc3c(c2)OCO3)cc1S(=O)(=O)N1CCCCC1 | – | 16.9 µM (active)
C/C(CC(=O)Nc1ccc(N(C)C)cc1)=N\NC(=O)c1ccccc1F | -0.398 | –
O=C(Nc1ccccn1)C1CCN(S(=O)(=O)c2ccc3c(c2)OCCO3)CC1 | – | 19 µM (active)
N/C(=N\OC(=O)c1cc(-c2ccccc2)nc2ccccc12)c1ccncc1 | – | 21.3 µM (active)
Cc1cc(-c2ccc(C)c(S(=O)(=O)N3c4ccccc4CC3C)c2)on1 (stereo not drawn) | 3.15 | –
Cc1onc(-c2ccc(F)cc2F)c1C(=O)Nc1cccc(C(F)(F)F)c1 | -0.0598 | –
CCCC(NS(=O)(=O)c1ccc(OC)cc1)C(=O)O (stereo not drawn) | -1.49 | –
CC(=O)c1ccc(NC(=O)CSC(=S)N2CCCC2)cc1 | -11.5 | –
CCOc1cc(NC(=S)NCCCOC)c(OCC)cc1NC(=O)c1ccco1 | 0.523 | –
COc1ccccc1N1CC(C(=O)NCCN2C(=O)S/C(=C\c3cccnc3)C2=O)CC1=O (stereo not drawn) | -1.81 | –
COC(=O)c1c(NC(=O)CCCOc2ccccc2)sc2c1CCC(C)C2 (stereo not drawn) | 1.24 | –
COc1ccccc1-c1noc(CSc2nnc(-c3ccccc3)n2-c2ccc(C)c(C)c2)n1 | -0.724 | –
CCOC(=O)c1cc2c(=O)n3ccccc3nc2n(CC2CCCO2)c1=NC(=O)c1ccc(C(C)(C)C)cc1 (stereo not drawn) | 1.25 | –
CCCC(=O)Nc1ccc(NC(=O)c2sc3ccccc3c2Cl)cc1 | -7.06 | –
COc1cccc(CNC(=O)c2ccc3c(c2)sc2nc(-c4cccc(OC)c4)cn23)c1 | 1.31 | –

Compound | activity change, negative = inhibition [%] | Potency
CCOC(=O)c1ccc(N2C(=O)c3n[nH]c(-c4ccco4)c3C2c2ccc(O)cc2)cc1 (stereo not drawn) | -11.5 | –
COc1cccc(NC(=O)N2CCCC2C(=O)NC2CCCCC2)c1 (stereo not drawn) | 0.664 | –
COc1ccc(-c2cc(C(=O)n3cnc4ccccc43)c3ccccc3n2)cc1 | – | 5.36 µM (active)
COc1ccc(NC(=O)CSc2nnc(C3CC3)n2C)cc1S(=O)(=O)N1CCCCC1 | 5.35 | –
CC(=O)NC(=S)Nc1ccc(NC(=O)c2cccnc2)cc1 | -0.139 | –
CNc1nc(Nc2ccc(C)c(Cl)c2)nc(N)c1[N+](=O)[O-] | – | 4.78 µM (active)
CCOC(=O)c1ccc(NC(=O)CCn2cnnn2)cc1 | 2.52 | –
COC(=O)c1ccc(C2C3=C(Nc4nnnn42)c2ccccc2OC3)cc1 (stereo not drawn) | – | 6.01 µM (active)
CCS(=O)(=O)N1Cc2ccccc2CC1C(=O)Nc1nc2ccc(F)cc2s1 (stereo not drawn) | – | 15.1 µM (active)
Cc1onc(-c2ccccc2)c1C(=O)Nc1ccccc1C#N | 9.37 | –
CCN(CC)S(=O)(=O)c1ccc2[nH]c(=O)cc(C(=O)N(C)C3CCS(=O)(=O)C3)c2c1 (stereo not drawn) | 3.37 | –
O=C(NCCCn1ccnc1)c1cc2c(s1)CCCC2 | -19.1 | –
CC(=O)Nc1ccc(NC(=O)CSc2nnnn2C2CCCCC2)cc1 | 1.81 | –
Cc1ccc(O)c(NC(=O)CCS(=O)(=O)c2nc(-c3ccc4c(c3)OCO4)cc(C(F)(F)F)n2)c1 | 1.61 | –
C=CCN(CC=C)S(=O)(=O)c1ccc(C(=O)Nc2sc3c(c2C(N)=O)CCCCC3)cc1 | -4.48 | –
COc1cc(NS(=O)(=O)c2ccc(NC(C)=O)cc2)cc(OC)c1 | -1.03 | –
COc1ccc(C(=O)Nc2ccc(CN3CCOCC3)cc2)cc1 | – | 12 µM (active)
CCCCC(=O)Nc1cc(C)c2c(=O)oc3ccccc3c2n1 | -17.8 | –
O=C(Cc1cccs1)N1CCCC(c2nc(-c3ccc(S(=O)(=O)N4CCCC4)cc3)no2)C1 (stereo not drawn) | -0.16 | –
Cc1ccc2c(c1)N(CC(=O)NCC1CCCO1)C(=O)CO2 (stereo not drawn) | 0.178 | –
COc1ccc(C(=O)NCc2cn3ccccc3n2)cc1 | 6.17 | –
O=C(N/N=C\c1cccc(Br)c1)c1ccccc1-n1cccc1 | 0.179 | –
CCOc1ccc(NC(=O)CN(C)C(=O)c2cccc(S(=O)(=O)N3CCCC3)c2)cc1OCC | 2.17 | –
COc1cc(NC(=O)c2cc(C3CC3)nc3c2c(C)nn3-c2ccccc2)cc(OC)c1 | -10.6 | –
CN(C)C(=O)N1CCNCC1 | 1.03 | –
CC(C)(C)c1ccc(C(=O)CSc2ncn[nH]2)cc1 | – | 4.78 µM (active)
